Screens deposited in PubChem by National Center for Advancing Translational Sciences (NCATS).
TDP1 cell noCPT – qHTS for Inhibitors of human tyrosyl-DNA phosphodiesterase 1 (TDP1): qHTS in cells in absence of CPT | DT40 Tdp1-/- hTDP1 cells, no CPT, ATP luminescence, 48 h | Potency, µM (doses to about 46.2 µM), usual class: inhibitors | 420,000 tested, 15% active | AID 686978, 2013; also: nearly all actives have a fitted effect of over 55% in size
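No-CPT arm: Tdp1-/-;hTDP1 DT40 cells (400/well) plus compounds, incubated ≥48 hr at 37 °C. Readout CellTiter-Glo luminescence.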
TDP1 block – blocks human tyrosyl-DNA phosphodiesterase 1 | 350,000 tested, 0.28% active | Potency, µM (series often up to 130 µM), most hits filed as inhibitors | Q9NUW8 | recombinant TDP1, AlphaScreen DNA substrate cleavage; also: nearly all actives have a fitted effect of over 40% in size
Target sequence (Q9NUW8 whole entry, looked up): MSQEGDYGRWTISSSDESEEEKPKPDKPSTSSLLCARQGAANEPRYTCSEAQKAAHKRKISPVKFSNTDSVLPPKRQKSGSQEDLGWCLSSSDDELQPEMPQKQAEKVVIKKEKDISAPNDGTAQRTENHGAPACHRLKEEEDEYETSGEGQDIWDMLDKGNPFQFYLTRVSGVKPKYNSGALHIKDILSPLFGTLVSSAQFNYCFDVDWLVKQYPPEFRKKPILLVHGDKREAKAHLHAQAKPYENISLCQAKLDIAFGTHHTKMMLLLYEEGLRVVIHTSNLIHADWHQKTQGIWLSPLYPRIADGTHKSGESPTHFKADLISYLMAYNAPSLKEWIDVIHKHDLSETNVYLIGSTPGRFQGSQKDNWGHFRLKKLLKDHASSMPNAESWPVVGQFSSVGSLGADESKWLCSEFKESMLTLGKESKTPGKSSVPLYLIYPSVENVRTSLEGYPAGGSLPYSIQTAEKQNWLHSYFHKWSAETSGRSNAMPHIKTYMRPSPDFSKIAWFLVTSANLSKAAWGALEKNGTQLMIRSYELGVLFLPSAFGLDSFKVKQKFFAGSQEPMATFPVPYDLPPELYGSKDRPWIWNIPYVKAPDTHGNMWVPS
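Tdp1 1 nM final; 15 min RT w/ cpd; substrate 15 nM, 5 min; beads 10 ug/ml, 10 min; AlphaScreen read. Neg ctrl: no enzyme.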
TDP1 cell CPT – DT40-hTDP1 cell growth loss with CPT; chicken DT40 Tdp1-/-;hTDP1 cells + 20 nM CPT, ATP luminescence, 48 h; Potency, µM (highest dose often 46.2 µM), actives largely listed as inhibitors; 420,000 tested, 12% active; AID 686979; also: nearly all actives have a fitted effect of over 55% in size
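Cell growth measured by CellTiter-Glo luminescence after a minimum 48 h, 37 C compound exposure with 20 nM CPT in Tdp1-knockout DT40 cells stably expressing hTDP1, seeded 400/well; qHTS titration format.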
RORg inh – inhibitors of mouse ROR gamma transcriptional activity. P51450. Drosophila S2 Gal4-RORgamma UAS-luciferase reporter, 20 h. Potency, µM (top dose mostly 53.6 µM), actives largely listed as inhibitors. 310,000 tested, 5.4% active; also: nearly all actives have a fitted effect of over 60% in size
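A Gal4/UAS one-hybrid system in insect cells: metallothionein-promoter Gal4–ROR gamma fusion plus Photinus luciferase reporter. Copper sulfate 700 uM final, 20 hr ambient incubation, luminescent detection after 10 min with reagent.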
Gal4-VP16 FLuc – Gal4-VP16 reporter inhibition counter-screen; AID 2546; 310,000 tested, 3.5% active; Drosophila S2 Gal4-VP16 UAS-luciferase, luminescence, 20 h; Potency, µM (series often up to 53.6 µM), most hits filed as inhibitors;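 also: Gal4-VP16 expression switched on by copper sulfate through the metallothionein promoter; nearly all actives have a fitted effect of over 50% in size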
Of the large screens only hits and unclear results are named; the others gave an inactive call. Shown are actives, neighbours in structure and some others; about 19% of the full set was active somewhere. Calls follow the shape of the dose curve; as a rule, active = well fitted curve in the direction sought with a large enough effect; inconclusive = small, poorly fitted or top-dose-only effect, or another doubt; inactive = no such curve, though single readings can be large; an effect the other way counts as inactive or inconclusive.

O=C(O)c1ccccc1NC(=O)c1cc2ccccc2oc1=O	TDP1 cell noCPT inconclusive, TDP1 cell CPT inconclusive, RORg inh 13µM, Gal4-VP16 FLuc inconclusive
CCn1c(COc2ccc(=O)n(-c3ccccc3)n2)nnc1SCC(=O)OC	none
CC1C/C(=C/c2ccco2)C(=O)/C(=C/c2ccco2)C1 (stereo not given)	none (no result: TDP1 cell noCPT, TDP1 cell CPT)
CCC(C)[C@H](NC(=O)Nc1ccc(Oc2ccccc2)cc1)C(=O)O (stereo not given in full)	none
O=c1c(O)c(-c2ccc(O)cc2)oc2ccc(O)cc12	TDP1 cell noCPT 13µM, TDP1 cell CPT 13µM, RORg inh inconclusive
COCCCNC(=O)C1CCC(CNS(=O)(=O)c2ccc3c(c2)N(C(C)=O)CCO3)CC1 (stereo not given)	none
CCC(CC)C(=O)N(C)c1c(C)nc2c(OCc3cccc(OC)c3)cccn12	TDP1 cell noCPT 21µM, TDP1 cell CPT inconclusive (no result: TDP1 block, RORg inh, Gal4-VP16 FLuc)
CSc1nc(N)c2cn[nH]c2n1	none (no result: TDP1 block, RORg inh, Gal4-VP16 FLuc)
O=C(CCc1ccccc1)NC(=S)Nc1ccc2c(c1)C(=O)OC2	none
CCOC(=O)/C=c1/s/c(=C\c2c(OC)ccc3ccccc23)c(=O)n1CC(=O)NCC1CCCO1 (stereo not given)	TDP1 cell noCPT 26µM, TDP1 cell CPT 23µM (no result: TDP1 block, RORg inh, Gal4-VP16 FLuc)
CC(C)(C)C1CCC(OCC(O)CN2CCN(c3ccccn3)CC2)CC1 (stereo not given)	TDP1 cell noCPT inconclusive, TDP1 cell CPT inconclusive
CO/N=C/NC(=O)c1ccc([N+](=O)[O-])c(CS(=O)(=O)c2ccc(Cl)cc2)c1	TDP1 cell noCPT 10µM, TDP1 cell CPT 7.3µM
COc1ccc2c(Cl)c(C(=O)N/N=C/c3ccc4c(c3)OCO4)sc2c1	TDP1 cell noCPT inconclusive, TDP1 cell CPT inconclusive, RORg inh 1.12µM
Cc1nnc(SC(C)C(=O)N2CCc3ccccc32)s1 (stereo not given)	none
C=CCOc1c(Br)cc(CNc2ccc(NC(=O)C(C)C)c(OC)c2)cc1OC	TDP1 cell noCPT 18µM, TDP1 cell CPT inconclusive
COc1ccc(-c2cn3cc(C)ccc3n2)cc1Br	TDP1 cell noCPT inconclusive, RORg inh inconclusive, Gal4-VP16 FLuc 7.1µM
CC(C)COC(=S)Nc1ccccc1	TDP1 cell noCPT inconclusive, RORg inh inconclusive, Gal4-VP16 FLuc inconclusive
COc1ccc(-c2noc(CCC(=O)N(C)c3cccc(C)c3)n2)cc1	TDP1 cell noCPT inconclusive, TDP1 cell CPT inconclusive
Cc1ccc(C(=O)N/N=C\c2cccs2)cn1	RORg inh inconclusive, Gal4-VP16 FLuc inconclusive
CCN(CC)C(=O)c1ccc2c(=O)n(CCOC)c(=S)[nH]c2c1	TDP1 cell noCPT inconclusive, TDP1 cell CPT inconclusive
Cc1ccc(C=C2C=C(c3ccccc3)OC2=O)cc1	TDP1 cell noCPT 26µM, TDP1 cell CPT inconclusive (no result: TDP1 block, RORg inh, Gal4-VP16 FLuc)
Cc1onc(-c2c(Cl)cccc2Cl)c1C(=O)c1c[nH]c(C(=O)NCC2CCCO2)c1 (stereo not given)	TDP1 cell noCPT 13µM, TDP1 cell CPT inconclusive
Cc1ccc(NC(=O)Cn2nnc3sc4c(c3c2=O)CCCC4)c(C)c1	TDP1 cell noCPT inconclusive, TDP1 cell CPT inconclusive (no result: RORg inh, Gal4-VP16 FLuc)
O=C(Nc1cccnc1N1CCOCC1)c1cccs1	none
CC(C)=NNc1nc(-c2ccccc2)cs1	TDP1 cell noCPT inconclusive, TDP1 cell CPT inconclusive, RORg inh inconclusive
Cn1cc2ccc(N)cc2n1	none
N#Cc1ccc(-c2nc3ccc(Cl)cn3c2Cc2ccccc2)cc1	TDP1 cell noCPT inconclusive, TDP1 cell CPT 21µM (no result: TDP1 block, RORg inh, Gal4-VP16 FLuc)
COc1ccc(Cl)cc1NC(=O)CNCC(c1ccccc1)N(C)C (stereo not given)	none
COC(=O)c1cc(C(=O)N2CCN(c3cccc(C)c3C)CC2)cc([N+](=O)[O-])c1	TDP1 cell noCPT 2.6µM, TDP1 cell CPT 5.8µM
COC(=O)c1c(NC(=O)c2ccc(S(=O)(=O)N3CCCCC3)cc2)sc2c1CCN(C)C2	TDP1 cell noCPT 4.6µM, TDP1 cell CPT 4.6µM (no result: RORg inh, Gal4-VP16 FLuc)
Clc1ccc(CNc2ccc3nnc(-c4ccccc4)n3n2)cc1	TDP1 cell noCPT 4.1µM, TDP1 cell CPT 2.1µM
